The values that follow come from PubChem BioAssay AID795 (NMMLSC, 2007).

The campaign covered roughly 24,000 compounds. About 130 (0.54%) were called active. Shown is part of a subset that was picked to be rich in actives. Unmarked numbers belong to inactive results.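 The calls were made as follows: active = side scatter shift above 30%; inactive = the rest.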

The nature of the test: inducers of granularity increase in LNCaP cells – cell-based, flow cytometry side scatter, primary screen (AID 795).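 Also: androgen-responsive LNCaP prostate cancer cells in charcoal-stripped serum medium; percent of cells past a gate set so DMSO wells show 10% shift; higher shift means more granular cells and more differentiation.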 Particulars: LNCaP differentiation, 4 d, at 10 µM, hits give high values. For orientation: Flow cytometry measures light scatter and fluorescence of single cells or particles in a stream.
`O=C(CSc1nc2ncccc2[nH]1)Nc1ccc2c(c1)OCCO2`: the side scatter shift was 3%.

Regarding `Cc1ccc(S(=O)(=O)n2nc(OC(=O)C(C)(C)C)cc2N)cc1`, the side scatter shift was 6%.

For `O=C(CCN1C(=O)c2ccncc2C1=O)Nc1ccc2c(c1)OCCO2`, the side scatter shift is 13%.

As to `O=C(CSC1=Nc2ccccc2C2=NC(c3ccccc3)C(=O)N12)NCC1CCCO1` (stereo not given), the side scatter shift was 8%.

On to `CCOC(=O)c1ccc2[nH]c(C)c(CN3CCN(C)CC3)c(=O)c2c1`, for which the side scatter shift was 10%.

With `Cc1cc(C(=O)NCCCc2ccccc2)no1`, the side scatter shift is 4%.

As for `COc1ccc(OC)c(CNC(=O)CCc2nc(-c3cccs3)no2)c1`, the side scatter shift was 12%.

As for `Cc1ccc(C)c(NC(=O)CSc2nnc(Cc3cccn3C)n2-c2ccc(F)cc2)c1`, the side scatter shift is 12%.

For the compound `Cc1ccc(S(=O)(=O)N2CCCC2CO)cc1` (stereo not given), the side scatter shift is 16%.

On to `Cc1cc(C)nc(-n2nc(C)cc2NC(=O)c2ccc(Br)o2)n1`, for which the side scatter shift is 9%.

Regarding `O=C(CSc1nnc2ccccn12)c1ccccc1`, the side scatter shift was 3%.

Turning to `CC1(C)CC(=O)C=C(NCc2ccncc2)C1`, the side scatter shift is 6%.

Turning to `Cc1ccc(N2C(=O)c3oc4ccccc4c(=O)c3C2c2cccnc2)nc1` (stereo not given), the side scatter shift was 3%.

As for `CCn1c(SCC(=O)Nc2ccc3c(c2)OCCO3)nc2c(c1=O)SC(C)C2` (stereo not given), the side scatter shift is 8%.

Consider `CC1=C(C(=O)Nc2ccccc2)C(c2cccs2)C(C#N)=C(SCC#N)N1` (stereo not given), for which the side scatter shift is 4%.

For `NC(=O)CSC1=Nc2ccccc2C2=NC(CCC(=O)NCc3ccc(F)cc3)C(=O)N12` (stereo not given), the side scatter shift was 0%.

`COCCN1C(=O)c2oc3c(C)cc(C)cc3c(=O)c2C1c1cccc(O)c1` (stereo not given): the side scatter shift is 3%.

For `Cn1c(=O)cc(OCCCC(=O)N2CCN(c3ccccn3)CC2)c2ccccc21`, the side scatter shift was 2%.

As to `COc1ccc(OC)c(CN2C(=O)CCC2(C)C(=O)NC2CCCCCC2)c1` (stereo not given), the side scatter shift was 11%.

`CC12CN3CC(C)(CN(C1)C3c1ccc(Cl)cc1Cl)C2=O` (stereo not given): the side scatter shift is 7%.

For `COc1cccc(OCC(=O)Nc2ccccc2C(N)=O)c1`, the side scatter shift is 9%.

On to `COc1ccc2c(CC(=O)Nc3nnc(C4CC4)s3)coc2c1`, for which the side scatter shift was 7%.

Turning to `O=C(CNS(=O)(=O)c1ccc(Br)s1)NCc1ccc2c(c1)OCO2`, the side scatter shift was 9%.

For `CCCOC(=O)c1[nH]c2c(c1C)C(=O)CC(c1cc(OC)c(OC)c(OC)c1)C2` (stereo not given), the side scatter shift was 11%.

In the case of `Cc1ccc(-n2nc3cc(Cl)c(NC(=O)c4ccco4)cc3n2)cc1`, the side scatter shift is 36% (active).

Regarding `Fc1ccc2nc(Nc3nc4c(s3)CCCC4)sc2c1`, the side scatter shift is 11%.

Regarding `CCOC(=O)CSc1nc2c(c(=O)n(C)c(=O)n2C)n1Cc1ccccc1F`, the side scatter shift was 11%.

Regarding `CCOc1ccc(NC(=O)N(CCC(C)C)C(C)c2ccco2)cc1` (stereo not given), the side scatter shift was 7%.

For the compound `CCc1c(C)nc(N2CCN(Cc3ccccc3)CC2)[nH]c1=O`, the side scatter shift was 8%.

With `Cc1nc2nc(SCC(=O)NCc3ccco3)nn2c(C)c1Cc1ccccc1`, the side scatter shift is 4%.

Turning to `Cc1nc(NC(=O)C23CCC(C)(C(=O)O2)C3(C)C)sc1C` (stereo not given), the side scatter shift is 4%.

On to `Cc1cc(=O)n(C)c(=O)n1CCCNc1ccccc1`, for which the side scatter shift is 9%.

As to `Cc1ccc(-c2noc(-c3ccccc3C(=O)NCC3CCCO3)n2)cc1` (stereo not given), the side scatter shift was 5%.

For the compound `O=c1cc(O)nc(SCc2ccccc2Cl)[nH]1`, the side scatter shift was 7%.

Regarding `COc1cc2ccccc2cc1C(=O)Nc1ccc(S(=O)(=O)Nc2cc(C)on2)cc1`, the side scatter shift was 12%.

Turning to `Cc1cc(C)c(C)c(S(=O)(=O)Nc2ccc(O)cc2)c1C`, the side scatter shift is 3%.

As for `CCOC(=O)N1CCN(C(=O)c2ccc(S(=O)(=O)c3ccc(C)cc3)c(NC(C)=O)c2)CC1`, the side scatter shift was 8%.

Regarding `C/C(=N\O)C1(C)N(O)C(C)(C)C(c2ccc(Br)cc2)=[N+]1[O-]` (stereo not given), the side scatter shift was 11%.

For the compound `CCn1cc(C(=O)N2CCN(C3CCCCC3)CC2)c2cc(OC)c(OC)cc2c1=O`, the side scatter shift was 7%.

With `O=C(CCCn1c(SCC(=O)c2ccc(F)cc2)nc2ccccc2c1=O)NCc1ccco1`, the side scatter shift was 8%.

In the case of `O=C(Nn1cnc2ccccc2c1=O)c1ccc(F)cc1Cl`, the side scatter shift was 9%.

Turning to `CCOC(=O)C1C(=O)C=C(c2ccc(OC)cc2)CC1c1ccco1` (stereo not given), the side scatter shift is 5%.

As to `CSCCC(NC(=O)C1CCC(C)CC1)C(=O)NCc1ccco1` (stereo not given), the side scatter shift was 3%.

As for `CCOC(=O)N1CCC(C(N)=O)CC1`, the side scatter shift was 12%.

With `CCOC(=O)CSc1nnc(CNC(=O)Cc2ccccc2)n1-c1ccccc1OC`, the side scatter shift was 15%.
